Several values for one entry are separate records, joined by “and”; a condition that tells them apart may be missing. Equal values may be shown once. Values without a mark were called inactive. Results filed as inconclusive are left out. A call without a number means that no potency is given here. Activity calls are given as the source filed them. Unless noted, calls follow the shape of the dose curve; as a rule, active = well fitted curve in the direction sought with a large enough effect; inconclusive = small, poorly fitted or top-dose-only effect, or another doubt; inactive = no such curve, though single readings can be large; an effect the other way counts as inactive or inconclusive.
Key:
[1] = Cell Viability - Mesenchymal (AID 546);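 also: cells exposed to compound for 40 hours before reading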
Outline: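 Normal human renal glomerulus-derived kidney mesenchymal cells, 1000 per well in complete medium, were treated with compounds for 40 hr at 37 °C. Viability was read as intracellular ATP by CellTiter-Glo luminescence; AC50 values came from Hill-equation fits of qHTS concentration-response data.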

[2] = MultiTox-Fluor Cytotoxicity Assay - LYMP1-002 - Live Cells (AID 955);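 also: cells exposed to compound for 16 hours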
Outline: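 Read-out is live-cell protease activity (cell-permeant GF-AFC substrate, fluorescence Ex/Em=405/510), where a decrease indicates acute toxicity. Human lymphoblastoid cells were treated 16 hours at 37 C in a concentration series, and AC50 values came from standard Hill modelling.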

[3] = MultiTox-Fluor Cytotoxicity Assay - LYMP1-002 - Dead Cells (AID 960); also: nearly all actives have a fitted effect of over 60% in size; also: potency is read from the fitted curve at half-maximal effect
Outline: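 LYMP1-002 cells 2500/well; 5 hr 37 C pre-incubation; compound 16 hr 37 C; MultiTox-Fluor reagent 60 min RT; dead-cell fluor Ex/Em 485/520. Norm. to DMSO (0%) vs 15 uM tetraoctylammonium bromide (100%); Hill AC50.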

[4] = Cell Viability - LYMP2-011 (AID 969); also: nearly all actives have a fitted effect of over 60% in size; also: potency is read from the fitted curve at half-maximal effect
Outline: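 2500 cells/well, 5 hr 37 C; compound added, 24 hr 37 C; CellTiter-Glo 30 min RT; luminescence. qHTS concentration-response, Hill-equation AC50. Tetraoctylammonium bromide positive control.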

[5] = Cell Viability - LYMP2-021 (AID 974);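 also: compound exposure lasts 24 hours at 37 °C; nearly all actives have a fitted effect of over 55% in size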; also: potency is read from the fitted curve at half-maximal effect
Outline: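 Plate 2500 lymphoblastoid cells per well and incubate 5 hr at 37 C. Add compounds over a concentration range and incubate 24 hr at 37 C. Add CellTiter-Glo, wait 30 min at room temperature, read luminescence.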

[6] = Cell Viability - LYMP2-025 (AID 976);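 also: cells exposed to compound for 24 h at 37 °C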; also: potency is read from the fitted curve at half-maximal effect
Outline: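 Seed 2500 LYMP2-025 cells/well; 5 hr at 37 C; add compound; 24 hr at 37 C; add CellTiter-Glo; 30 min RT; read luminescence. AC50 from Hill-modelled concentration-response.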

[7] = Cell Viability - LYMP2-007 (AID 979);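 also: cells exposed to compound for 24 h before reading; nearly all actives have a fitted effect of over 60% in size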; also: potency is read from the fitted curve at half-maximal effect
Outline: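 Luminescent ATP signal (CellTiter-Glo) serves as the viability read-out after 24 hr compound treatment of lymphoblastoid cells in complete medium at 37 C. Concentration-response data were fitted to the Hill equation to give AC50 values.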

[8] = Cell Viability - LYMP2-018 (AID 985); also: nearly all actives have a fitted effect of over 50% in size; also: potency is read from the fitted curve at half-maximal effect
Outline: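 Luminescent ATP signal (CellTiter-Glo, read after 30 min at room temperature) reports viable cells after 24 hr compound treatment at 37 C. Concentration-response data were fitted to the standard Hill equation for AC50.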

[9] = molecular target: Thyroid hormone receptor beta (Homo sapiens) (UniProt P10828); assay: qHTS assay for small molecule agonists of thyroid hormone receptor beta signaling (AID 588545; calls by dose curve)
Outline: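 HEK 293 TR-UAS-bla; agonist mode; 18 hrs, 37 C; CCF4, ex 405/em 460 and 530 nm; norm. T3 10 nM = 100%, DMSO = 0%; Hill fit → EC50, efficacy.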

[10] = qHTS assay for small molecule agonists of the antioxidant response element (ARE) signaling pathway (AID 651741; active = well fitted activation curve with a large enough effect in the signal ratio; the % refers to the signal ratio; also: potency is read from the fitted curve at half-maximal effect)
Outline: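 Compounds in DMSO are pinned onto HepG2 ARE-bla cells (2,000/well) that were preincubated 5 h; plates stay 16 h at 37 C, then beta-lactamase activity is detected with LiveBLAzer B/G substrate by fluorescence.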

[11] = qHTS assay for environmental chemicals that activate the Aryl hydrocarbon Receptor (AhR) signaling pathway (AID 651777); conditions: 1A2-DRE human hepatoma cells, luciferase, 24 h; activation: active compounds read high; also: nearly all actives have a fitted effect of over 15% in size
Outline: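 Concentration–response screening used 1,200 1A2-DRE cells per well, 24 hr compound exposure (37 C, 5% CO2), and One-Glo luminescence as the AhR-driven CYP1A2 reporter signal.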

[12] = molecular target: Nuclear receptor ROR-gamma (Homo sapiens) (UniProt P51449); assay: qHTS assay for small molecule antagonists of the retinoid-related orphan receptor gamma (ROR-gamma) signaling pathway (AID 651802); also: nearly all actives have a fitted effect of over 60% in size; also: potency is read from the fitted curve at half-maximal effect
Outline: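 CHO, TET-inducible ROR + RORE-LUC reporter, 1536-well qHTS. Compound pinned, doxycycline added, 16hr 37C/5% CO2. ONE-Glo, 30 min RT, luminescence; signal drop scored as antagonism.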

[13] = Cellular Toxicity (caspase-3) SHSY5Y (AID 657);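 also: cells exposed to compound for 16 hours at 37 °C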
Outline: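 qHTS, SH-SY5Y, 1500 cells/well, 5 h pre-incubation 37 °C; compound 16 h 37 °C; Caspase-Glo 3/7 1 h RT; luminescence. Norm.: DMSO = 0, 10 uM staurosporine = 100%. Hill fit → AC50.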

[14] = Cellular Toxicity (caspase-3) SK-N-SH (AID 661);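 also: cells exposed to compound for 16 hours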
Outline: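 Human neuroblastoma SK-N-SH, 1500 cells/well, 5 hr pre-incubation, then compound 16 hr, 37 °C. Caspase-Glo 3/7 reagent, 1 hr RT, luminescence. Norm. to DMSO/10 uM staurosporine; Hill-fit AC50.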

[15] = Cellular Toxicity (caspase-3) Hek293 (AID 664);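 also: cells exposed to compound for 16 h at 37 °C before readout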
Outline: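 Cells plated, 5 hr at 37 °C; compounds added; 16 hr at 37 °C; Caspase-Glo 3/7 reagent, 20 min RT; luminescence read. Activation expressed relative to DMSO and 100 uM tamoxifen, AC50 by Hill model.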

[16] = Cell Viability - LYMP1-002 - Assay at 16 hr (AID 948); also: potency is read from the fitted curve at half-maximal effect
Outline: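 Seed 2500 LYMP1-002 cells per well in complete medium and hold 5 hr at 37 C. Add compound across a concentration series and incubate 16 hr at 37 C. Add CellTiter-Glo, wait 30 min at room temperature, read luminescence.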

[17] = MultiTox-Fluor Cytotoxicity Assay - LYMP1-003 - Live Cells (AID 962);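 also: cells exposed to compound for 16 hours at 37 °C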; also: potency is read from the fitted curve at half-maximal effect
Outline: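 qHTS, 1536-well; 2500 cells/well LYMP1-003; 5 hr 37 C settle; cpd 16 hr 37 C; MultiTox-Fluor reagent 60 min RT; live-cell protease fluor. 405/510; Hill-fit AC50; tetraoctylammonium bromide pos. ctrl.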

[18] = Cell Viability - LYMP1-003 - Assay at 24 hr (AID 963); also: potency is read from the fitted curve at half-maximal effect
Outline: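 Cells seeded at 2500/well, 5 hr at 37 C; compounds added; 24 hr at 37 C; CellTiter-Glo added, 30 min room temperature; luminescence read. Decrease in ATP taken as cytotoxicity, AC50 from Hill modelling.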

[19] = Cell Viability - LYMP2-010 (AID 981); also: nearly all actives have a fitted effect of over 55% in size; also: potency is read from the fitted curve at half-maximal effect
Outline: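 Luminescent ATP signal (CellTiter-Glo) served as the viability read-out. Cells of the human lymphoblastoid line were treated with compound over a concentration range for 24 hours at 37 C, and AC50 values came from Hill-equation modeling.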

[20] = molecular target: Peroxisome proliferator-activated receptor alpha (Homo sapiens) (UniProt Q07869); assay: qHTS assay for small molecule agonists of the peroxisome proliferator-activated receptor alpha (PPARalpha) signaling pathway (AID 651778); conditions: PathHunter PPARalpha complementation, chemiluminescence, 6 h; active compounds read high
Outline: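 Cells plated at 2,000/well and held overnight at 37 C, 5% CO2, then compound added by pin tool for 6 hr; after PathHunter detection reagent and 60 min at room temperature, chemiluminescence from enzyme complementation was read.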

Nuclear receptor ROR-gamma (Homo sapiens), sequence (P51449 whole entry, looked up): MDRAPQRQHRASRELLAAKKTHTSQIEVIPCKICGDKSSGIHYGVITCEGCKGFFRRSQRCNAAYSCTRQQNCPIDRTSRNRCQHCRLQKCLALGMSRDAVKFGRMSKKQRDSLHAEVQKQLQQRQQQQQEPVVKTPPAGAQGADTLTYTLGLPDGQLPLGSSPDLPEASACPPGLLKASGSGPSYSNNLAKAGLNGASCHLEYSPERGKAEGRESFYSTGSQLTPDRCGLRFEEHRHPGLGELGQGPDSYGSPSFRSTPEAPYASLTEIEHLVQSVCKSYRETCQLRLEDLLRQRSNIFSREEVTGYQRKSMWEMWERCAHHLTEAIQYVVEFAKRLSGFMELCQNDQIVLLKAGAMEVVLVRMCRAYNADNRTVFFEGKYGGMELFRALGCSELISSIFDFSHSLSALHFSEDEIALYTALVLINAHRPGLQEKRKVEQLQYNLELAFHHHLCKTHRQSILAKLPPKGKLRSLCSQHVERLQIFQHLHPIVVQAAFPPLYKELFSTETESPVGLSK
Peroxisome proliferator-activated receptor alpha (Homo sapiens), sequence (Q07869 whole entry, looked up): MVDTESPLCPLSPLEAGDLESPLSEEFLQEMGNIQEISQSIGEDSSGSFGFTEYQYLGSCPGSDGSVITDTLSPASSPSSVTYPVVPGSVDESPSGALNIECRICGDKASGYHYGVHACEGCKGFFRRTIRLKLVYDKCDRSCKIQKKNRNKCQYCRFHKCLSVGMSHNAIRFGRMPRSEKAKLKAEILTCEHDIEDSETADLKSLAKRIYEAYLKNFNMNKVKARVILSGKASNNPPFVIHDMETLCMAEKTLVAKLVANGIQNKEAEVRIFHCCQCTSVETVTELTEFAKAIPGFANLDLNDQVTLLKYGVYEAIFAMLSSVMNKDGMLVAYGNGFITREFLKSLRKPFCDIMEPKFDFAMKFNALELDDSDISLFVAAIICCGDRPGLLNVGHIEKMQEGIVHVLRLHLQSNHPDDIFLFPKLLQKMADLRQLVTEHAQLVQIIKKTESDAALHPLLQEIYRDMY
Thyroid hormone receptor beta (Homo sapiens), sequence (P10828 whole entry, looked up): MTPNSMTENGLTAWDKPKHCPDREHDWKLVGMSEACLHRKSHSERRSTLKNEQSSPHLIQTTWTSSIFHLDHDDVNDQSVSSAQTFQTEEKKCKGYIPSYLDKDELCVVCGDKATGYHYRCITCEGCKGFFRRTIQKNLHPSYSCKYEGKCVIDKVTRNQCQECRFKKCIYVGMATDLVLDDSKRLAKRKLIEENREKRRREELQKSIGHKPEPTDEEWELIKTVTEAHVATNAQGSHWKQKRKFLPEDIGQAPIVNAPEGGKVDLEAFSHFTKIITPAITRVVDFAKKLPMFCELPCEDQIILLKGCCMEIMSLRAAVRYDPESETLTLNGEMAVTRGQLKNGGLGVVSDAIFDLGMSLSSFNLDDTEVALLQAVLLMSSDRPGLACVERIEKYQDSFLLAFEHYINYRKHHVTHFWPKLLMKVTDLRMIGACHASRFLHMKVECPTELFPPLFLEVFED

Compound	outcome [1]	outcome [2]	Potency [3]	Potency [4]	Potency [5]	Potency [6]	Potency [7]	Potency [8]	outcome [9]	Potency [10]	activation [11]	Potency [12]	outcome [13]	outcome [14]	outcome [15]	Potency [16]	Potency [17]	Potency [18]	Potency [19]	max response [20]
O=S1OCC2C(CO1)C1(Cl)C(Cl)=C(Cl)C2(Cl)C1(Cl)Cl (stereo not given)	inactive	inactive	25.1 µM (active)	inactive	inactive	inactive	inactive	inactive	inactive	66.8 µM (active)	-0.06%	21.1 µM (active)								
COC(=O)NC(=S)Nc1ccccc1NC(=S)NC(=O)OC	inactive	inactive	inactive	inactive	inactive	inactive	inactive	inactive	inactive	37.6 µM (active)	11.9% and 4.33%	inactive	inactive	inactive	inactive	inactive	inactive	inactive	inactive	-4.83% and -0.925%
C/C=C/c1ccc2c(c1)OCO2	inactive	inactive	inactive	inactive	inactive	inactive	inactive	inactive	inactive			inactive	inactive	inactive	inactive	inactive	inactive	inactive	inactive	-6.18%
ClC1=C(Cl)C2(Cl)C3C4CC(C5OC45)C3C1(Cl)C2(Cl)Cl (stereo not given)			20 µM (active)	39.8 µM (active)	39.8 µM (active)	50.1 µM (active)	31.6 µM (active)	39.8 µM (active)	inactive	42.2 µM (active)	-0.344%	13.3 µM (active)	inactive	inactive	inactive	12.6 µM (active)	12.6 µM (active)	25.1 µM (active)	50.1 µM (active)	9.76%
ClC(Cl)=C(c1ccc(Cl)cc1)c1ccc(Cl)cc1	inactive	inactive	inactive	inactive	inactive	inactive	inactive	inactive	inactive	66.8 µM (active)	0.0823% and 0.597% and 0.112%	37.6 µM (active) and 33.5 µM (active)	inactive	inactive	inactive	inactive	inactive	inactive	inactive	21.8% and 11.7% and 4.05%
C=CCc1ccc(OC)cc1	inactive	inactive	inactive	inactive	inactive	inactive	inactive	inactive		inactive	0.798%	inactive	inactive	inactive	inactive	inactive	inactive	inactive	inactive	0.294%
CCc1cccc(CC)c1N(COC)C(=O)CCl	inactive	inactive	inactive			inactive		39.8 µM (active)	inactive	13.3 µM (active) and 24.3 µM (active)	-1.54% and -2.21%		inactive	inactive	inactive	inactive	inactive	inactive	50.1 µM (active)	-2.24% and -0.952%
CCOCN(C(=O)CCl)c1c(C)cccc1CC	inactive	inactive		50.1 µM (active)	50.1 µM (active)		50.1 µM (active)		inactive	7.5 µM (active) and 7.7 µM (active)	-0.995% and 0.961%	inactive	inactive	inactive	inactive	inactive	inactive	inactive	50.1 µM (active)	-0.344% and -1.51%
CCNc1nc(Cl)nc(NC(C)C)n1	inactive	inactive	inactive	inactive	inactive	inactive	inactive	inactive	inactive	inactive	-0.785% and 0.245%	inactive	inactive	inactive	inactive	inactive	inactive	inactive	inactive	3.27% and 0.807%
COP(=S)(OC)Oc1ccc([N+](=O)[O-])cc1	inactive	inactive	inactive	inactive	inactive	inactive	inactive	inactive	inactive	inactive	0.87% and 0.313%	inactive	inactive	inactive	inactive	inactive	inactive	inactive	inactive	-2.98% and -2.34%

From PubChem BioAssay (NCATS)
